Three compounds from ChEMBL document CHEMBL1961873, “Compounds: GSK PKIS; Assays: Nanosyn kinase panel” (2012) can be followed below.

For test [1], the system named is Epidermal growth factor receptor (Homo sapiens), P00533 [T790M]. The settings on record: at 1 µM.
Test [2] deals with Epidermal growth factor receptor (Homo sapiens), P00533 [L858R,T790M]. As to conditions: at 0.1 µM.
For test [3] the test system is unchanged. The settings on record: at 1 µM.
The target in test [4] is Ephrin type-A receptor 2 (Homo sapiens) (UniProt P29317). The settings on record: at 0.1 µM.
Test [5] has the same target. The settings on record: at 1 µM.
In test [6] the target is T1, Ephrin type-A receptor 3 (Homo sapiens) (UniProt P29320).
T1 sequence (whole entry): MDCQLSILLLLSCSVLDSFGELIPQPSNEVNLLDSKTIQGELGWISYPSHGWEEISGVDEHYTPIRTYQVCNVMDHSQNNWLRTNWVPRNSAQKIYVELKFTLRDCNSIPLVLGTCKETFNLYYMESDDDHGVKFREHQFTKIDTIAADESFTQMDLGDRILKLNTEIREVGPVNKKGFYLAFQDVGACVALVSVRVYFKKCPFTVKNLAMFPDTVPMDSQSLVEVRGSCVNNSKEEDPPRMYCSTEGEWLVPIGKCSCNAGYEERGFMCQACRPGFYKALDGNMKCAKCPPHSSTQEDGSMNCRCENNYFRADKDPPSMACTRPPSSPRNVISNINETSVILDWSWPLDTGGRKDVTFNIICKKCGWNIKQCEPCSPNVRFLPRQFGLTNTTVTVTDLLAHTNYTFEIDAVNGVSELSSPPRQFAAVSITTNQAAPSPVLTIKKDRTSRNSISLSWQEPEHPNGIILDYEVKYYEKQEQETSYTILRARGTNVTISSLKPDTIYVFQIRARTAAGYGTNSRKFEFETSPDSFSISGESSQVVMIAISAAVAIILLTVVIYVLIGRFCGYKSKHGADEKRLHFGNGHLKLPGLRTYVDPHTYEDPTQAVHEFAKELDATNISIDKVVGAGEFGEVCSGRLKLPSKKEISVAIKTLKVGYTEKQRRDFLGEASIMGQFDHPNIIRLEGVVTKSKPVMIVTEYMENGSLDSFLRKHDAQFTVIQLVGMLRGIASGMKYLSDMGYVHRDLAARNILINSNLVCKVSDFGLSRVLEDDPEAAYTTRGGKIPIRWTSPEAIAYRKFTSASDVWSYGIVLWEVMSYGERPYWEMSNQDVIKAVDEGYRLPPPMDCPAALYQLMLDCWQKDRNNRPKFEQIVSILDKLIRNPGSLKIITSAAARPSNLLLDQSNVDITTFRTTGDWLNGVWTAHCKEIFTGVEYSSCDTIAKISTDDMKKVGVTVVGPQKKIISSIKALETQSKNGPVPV
As to conditions: at 0.1 µM.

In test [7] the target is T1, Ephrin type-A receptor 3 (Homo sapiens). The settings on record: at 1 µM.
Test [8] deals with Ephrin type-A receptor 4 (Homo sapiens) (UniProt P54764). The settings on record: at 0.1 µM.
Test [9] shares this target. As to conditions: at 1 µM.
Test [10] addresses T2, Ephrin type-B receptor 2 (Homo sapiens) (UniProt P29323).
T2 sequence (whole entry): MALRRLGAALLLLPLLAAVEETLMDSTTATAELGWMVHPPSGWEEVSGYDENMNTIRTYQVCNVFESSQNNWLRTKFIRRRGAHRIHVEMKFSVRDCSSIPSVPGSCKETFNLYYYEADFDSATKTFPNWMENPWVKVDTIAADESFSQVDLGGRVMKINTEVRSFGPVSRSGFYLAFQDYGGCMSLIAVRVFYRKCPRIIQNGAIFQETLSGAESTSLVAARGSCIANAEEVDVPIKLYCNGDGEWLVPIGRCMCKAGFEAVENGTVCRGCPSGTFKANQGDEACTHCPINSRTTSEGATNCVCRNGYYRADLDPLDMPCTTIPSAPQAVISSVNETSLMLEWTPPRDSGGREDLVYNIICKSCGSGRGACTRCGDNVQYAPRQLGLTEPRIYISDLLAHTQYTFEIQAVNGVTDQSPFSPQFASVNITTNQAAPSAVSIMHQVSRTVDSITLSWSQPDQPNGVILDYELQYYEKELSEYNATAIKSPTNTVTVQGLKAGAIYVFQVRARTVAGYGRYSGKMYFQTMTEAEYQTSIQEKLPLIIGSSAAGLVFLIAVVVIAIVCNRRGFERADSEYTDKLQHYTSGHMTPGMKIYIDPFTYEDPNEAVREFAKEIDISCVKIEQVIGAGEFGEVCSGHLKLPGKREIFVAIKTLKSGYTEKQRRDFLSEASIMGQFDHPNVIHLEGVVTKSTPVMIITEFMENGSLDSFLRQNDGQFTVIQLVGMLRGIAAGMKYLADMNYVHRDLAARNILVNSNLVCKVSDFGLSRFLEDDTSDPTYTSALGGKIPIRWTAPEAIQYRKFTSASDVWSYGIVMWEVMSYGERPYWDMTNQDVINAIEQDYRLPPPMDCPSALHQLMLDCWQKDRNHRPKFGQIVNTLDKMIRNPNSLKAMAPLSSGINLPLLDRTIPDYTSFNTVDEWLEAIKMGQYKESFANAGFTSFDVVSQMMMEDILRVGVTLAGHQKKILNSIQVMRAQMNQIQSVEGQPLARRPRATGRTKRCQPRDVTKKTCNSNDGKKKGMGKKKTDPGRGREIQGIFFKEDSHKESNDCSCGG
As to conditions: at 0.1 µM.

Test [11] addresses T2, Ephrin type-B receptor 2 (Homo sapiens). The settings on record: at 1 µM.
Test [12] concerns the target T3, Ephrin type-B receptor 3 (Homo sapiens) (UniProt P54753).
T3 sequence (whole entry): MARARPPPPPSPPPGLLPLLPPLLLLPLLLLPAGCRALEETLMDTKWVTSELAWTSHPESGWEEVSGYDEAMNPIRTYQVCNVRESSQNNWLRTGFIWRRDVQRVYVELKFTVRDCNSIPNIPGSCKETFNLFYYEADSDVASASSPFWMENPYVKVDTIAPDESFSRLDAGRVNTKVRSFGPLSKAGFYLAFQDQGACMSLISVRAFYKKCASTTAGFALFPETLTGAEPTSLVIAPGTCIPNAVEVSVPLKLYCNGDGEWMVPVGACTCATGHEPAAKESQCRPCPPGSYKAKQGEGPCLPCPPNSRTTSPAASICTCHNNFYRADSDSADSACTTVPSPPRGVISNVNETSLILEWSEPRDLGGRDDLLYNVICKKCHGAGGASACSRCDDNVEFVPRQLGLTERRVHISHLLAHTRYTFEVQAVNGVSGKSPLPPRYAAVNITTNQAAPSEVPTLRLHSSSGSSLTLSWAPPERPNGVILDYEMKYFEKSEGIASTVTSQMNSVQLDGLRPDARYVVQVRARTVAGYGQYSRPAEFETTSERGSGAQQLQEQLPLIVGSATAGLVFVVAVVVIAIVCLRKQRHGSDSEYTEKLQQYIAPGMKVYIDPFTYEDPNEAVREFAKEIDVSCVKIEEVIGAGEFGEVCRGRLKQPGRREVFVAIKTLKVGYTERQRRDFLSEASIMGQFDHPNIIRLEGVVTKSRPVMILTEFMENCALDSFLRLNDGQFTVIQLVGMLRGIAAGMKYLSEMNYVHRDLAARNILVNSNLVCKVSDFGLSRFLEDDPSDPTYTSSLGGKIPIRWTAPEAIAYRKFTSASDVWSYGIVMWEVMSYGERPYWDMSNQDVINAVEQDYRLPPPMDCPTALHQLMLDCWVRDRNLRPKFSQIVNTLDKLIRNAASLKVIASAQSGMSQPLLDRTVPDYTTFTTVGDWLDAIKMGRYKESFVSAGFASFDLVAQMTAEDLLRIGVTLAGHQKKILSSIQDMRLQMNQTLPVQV
The settings on record: at 0.1 µM.

Test [13] deals with T3, Ephrin type-B receptor 3 (Homo sapiens). As to conditions: at 1 µM.
The target in test [14] is T4, Ephrin type-B receptor 4 (Homo sapiens) (UniProt P54760).
T4 sequence (whole entry): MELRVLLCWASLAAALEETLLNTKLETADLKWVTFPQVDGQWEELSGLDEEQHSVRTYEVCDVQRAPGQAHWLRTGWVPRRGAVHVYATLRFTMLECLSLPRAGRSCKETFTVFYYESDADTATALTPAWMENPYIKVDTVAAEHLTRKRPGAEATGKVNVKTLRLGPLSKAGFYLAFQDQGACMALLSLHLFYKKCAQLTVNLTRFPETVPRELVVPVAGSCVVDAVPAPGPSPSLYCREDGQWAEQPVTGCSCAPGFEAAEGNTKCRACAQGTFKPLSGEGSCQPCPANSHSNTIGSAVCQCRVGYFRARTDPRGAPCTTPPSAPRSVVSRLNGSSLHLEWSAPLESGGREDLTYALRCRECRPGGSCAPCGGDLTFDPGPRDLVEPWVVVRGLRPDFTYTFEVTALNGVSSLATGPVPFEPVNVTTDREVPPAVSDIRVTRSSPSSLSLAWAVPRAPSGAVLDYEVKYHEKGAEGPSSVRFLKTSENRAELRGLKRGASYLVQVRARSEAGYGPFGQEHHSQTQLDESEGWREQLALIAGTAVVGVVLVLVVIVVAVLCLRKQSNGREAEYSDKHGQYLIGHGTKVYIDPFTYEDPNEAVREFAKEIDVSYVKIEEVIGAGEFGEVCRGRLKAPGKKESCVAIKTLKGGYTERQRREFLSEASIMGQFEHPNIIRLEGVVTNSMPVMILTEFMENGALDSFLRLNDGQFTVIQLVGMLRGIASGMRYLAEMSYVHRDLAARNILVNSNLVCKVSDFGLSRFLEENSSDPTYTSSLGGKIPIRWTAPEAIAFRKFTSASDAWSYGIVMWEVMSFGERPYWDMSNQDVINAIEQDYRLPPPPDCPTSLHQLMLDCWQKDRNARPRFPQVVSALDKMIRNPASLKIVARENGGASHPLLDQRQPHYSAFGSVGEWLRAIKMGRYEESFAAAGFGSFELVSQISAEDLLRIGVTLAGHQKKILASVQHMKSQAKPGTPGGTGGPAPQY
As to conditions: at 0.1 µM.

Test [15] concerns the target T4, Ephrin type-B receptor 4 (Homo sapiens). The settings on record: at 1 µM.
Test [16] addresses Receptor tyrosine-protein kinase erbB-2 (Homo sapiens) (UniProt P04626). As to conditions: at 0.1 µM.
For test [17] the target is unchanged. As to conditions: at 1 µM.
The target of test [18] is Receptor tyrosine-protein kinase erbB-4 (Homo sapiens) (UniProt Q15303). The settings on record: at 0.1 µM.
Test [19] shares this target. As to conditions: at 1 µM.
In test [20] the target is Tyrosine-protein kinase Fer (Homo sapiens) (UniProt P16591). The settings on record: at 0.1 µM.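 Note: reported figures are averaged percent inhibition of FER.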

Each structure is given as a SMILES string.

Chain of Epidermal growth factor receptor (Homo sapiens), P00533 [L858R,T790M] (P00533 whole entry T790M/L858R, looked up): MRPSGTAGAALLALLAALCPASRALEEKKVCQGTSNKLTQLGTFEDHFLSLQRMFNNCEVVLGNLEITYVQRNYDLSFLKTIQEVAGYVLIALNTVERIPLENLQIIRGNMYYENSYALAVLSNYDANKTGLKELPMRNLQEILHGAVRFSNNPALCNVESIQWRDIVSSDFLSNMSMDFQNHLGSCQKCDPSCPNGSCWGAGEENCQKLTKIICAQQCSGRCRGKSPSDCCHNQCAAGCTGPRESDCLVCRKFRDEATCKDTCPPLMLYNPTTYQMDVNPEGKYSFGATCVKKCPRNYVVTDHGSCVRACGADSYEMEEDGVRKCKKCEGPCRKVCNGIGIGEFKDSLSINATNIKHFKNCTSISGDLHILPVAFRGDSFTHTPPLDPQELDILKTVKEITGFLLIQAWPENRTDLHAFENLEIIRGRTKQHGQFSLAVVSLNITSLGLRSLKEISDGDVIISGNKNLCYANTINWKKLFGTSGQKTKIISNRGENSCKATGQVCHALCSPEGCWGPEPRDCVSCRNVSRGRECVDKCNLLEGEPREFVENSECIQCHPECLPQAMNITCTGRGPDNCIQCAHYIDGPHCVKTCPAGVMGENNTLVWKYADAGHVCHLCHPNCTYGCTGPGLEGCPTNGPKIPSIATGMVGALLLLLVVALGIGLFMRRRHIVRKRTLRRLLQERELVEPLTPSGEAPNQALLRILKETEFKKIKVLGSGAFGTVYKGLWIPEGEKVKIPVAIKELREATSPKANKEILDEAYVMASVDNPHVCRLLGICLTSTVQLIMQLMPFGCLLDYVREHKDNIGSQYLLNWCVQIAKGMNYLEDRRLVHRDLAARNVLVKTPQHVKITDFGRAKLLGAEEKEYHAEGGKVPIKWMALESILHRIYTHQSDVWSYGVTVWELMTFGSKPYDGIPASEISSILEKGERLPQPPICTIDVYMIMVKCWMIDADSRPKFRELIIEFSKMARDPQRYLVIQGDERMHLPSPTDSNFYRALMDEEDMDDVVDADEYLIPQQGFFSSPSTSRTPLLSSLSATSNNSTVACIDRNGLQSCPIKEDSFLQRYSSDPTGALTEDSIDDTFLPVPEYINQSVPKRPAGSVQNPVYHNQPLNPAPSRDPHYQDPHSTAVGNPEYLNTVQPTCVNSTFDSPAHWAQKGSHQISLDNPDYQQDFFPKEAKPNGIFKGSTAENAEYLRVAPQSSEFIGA
Chain of Receptor tyrosine-protein kinase erbB-2 (Homo sapiens) (P04626 whole entry): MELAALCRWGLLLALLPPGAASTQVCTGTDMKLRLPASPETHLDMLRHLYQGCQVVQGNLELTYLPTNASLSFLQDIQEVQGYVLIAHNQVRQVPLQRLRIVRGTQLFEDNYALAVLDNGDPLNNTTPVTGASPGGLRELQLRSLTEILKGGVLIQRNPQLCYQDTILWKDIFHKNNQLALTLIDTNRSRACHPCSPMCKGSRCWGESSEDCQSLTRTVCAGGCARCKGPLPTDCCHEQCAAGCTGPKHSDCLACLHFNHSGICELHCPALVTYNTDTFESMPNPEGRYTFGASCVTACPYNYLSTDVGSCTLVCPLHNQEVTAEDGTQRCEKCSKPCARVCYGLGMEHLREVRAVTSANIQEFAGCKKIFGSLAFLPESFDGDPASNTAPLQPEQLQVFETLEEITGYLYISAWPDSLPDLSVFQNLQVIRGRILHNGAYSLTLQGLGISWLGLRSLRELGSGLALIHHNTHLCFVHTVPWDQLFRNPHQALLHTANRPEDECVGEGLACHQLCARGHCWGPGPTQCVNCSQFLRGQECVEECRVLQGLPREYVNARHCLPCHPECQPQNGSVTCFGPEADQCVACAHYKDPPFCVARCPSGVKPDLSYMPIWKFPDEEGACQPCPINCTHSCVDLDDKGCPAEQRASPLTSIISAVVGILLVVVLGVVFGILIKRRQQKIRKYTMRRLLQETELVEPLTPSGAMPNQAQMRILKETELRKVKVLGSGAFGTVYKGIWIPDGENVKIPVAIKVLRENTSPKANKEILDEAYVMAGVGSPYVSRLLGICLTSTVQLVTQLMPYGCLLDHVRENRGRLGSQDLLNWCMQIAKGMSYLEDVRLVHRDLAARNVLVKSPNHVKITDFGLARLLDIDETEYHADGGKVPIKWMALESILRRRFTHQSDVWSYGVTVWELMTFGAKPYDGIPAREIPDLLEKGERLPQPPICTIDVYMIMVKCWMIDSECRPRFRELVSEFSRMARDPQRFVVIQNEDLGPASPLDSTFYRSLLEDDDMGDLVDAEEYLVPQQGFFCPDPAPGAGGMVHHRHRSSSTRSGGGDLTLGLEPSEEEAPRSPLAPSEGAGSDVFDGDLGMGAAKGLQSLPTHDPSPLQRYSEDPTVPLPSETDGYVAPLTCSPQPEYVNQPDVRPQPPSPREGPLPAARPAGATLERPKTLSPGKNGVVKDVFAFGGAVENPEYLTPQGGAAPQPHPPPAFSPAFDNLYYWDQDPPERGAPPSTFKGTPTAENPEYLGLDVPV
Chain of Receptor tyrosine-protein kinase erbB-4 (Homo sapiens) (Q15303 whole entry): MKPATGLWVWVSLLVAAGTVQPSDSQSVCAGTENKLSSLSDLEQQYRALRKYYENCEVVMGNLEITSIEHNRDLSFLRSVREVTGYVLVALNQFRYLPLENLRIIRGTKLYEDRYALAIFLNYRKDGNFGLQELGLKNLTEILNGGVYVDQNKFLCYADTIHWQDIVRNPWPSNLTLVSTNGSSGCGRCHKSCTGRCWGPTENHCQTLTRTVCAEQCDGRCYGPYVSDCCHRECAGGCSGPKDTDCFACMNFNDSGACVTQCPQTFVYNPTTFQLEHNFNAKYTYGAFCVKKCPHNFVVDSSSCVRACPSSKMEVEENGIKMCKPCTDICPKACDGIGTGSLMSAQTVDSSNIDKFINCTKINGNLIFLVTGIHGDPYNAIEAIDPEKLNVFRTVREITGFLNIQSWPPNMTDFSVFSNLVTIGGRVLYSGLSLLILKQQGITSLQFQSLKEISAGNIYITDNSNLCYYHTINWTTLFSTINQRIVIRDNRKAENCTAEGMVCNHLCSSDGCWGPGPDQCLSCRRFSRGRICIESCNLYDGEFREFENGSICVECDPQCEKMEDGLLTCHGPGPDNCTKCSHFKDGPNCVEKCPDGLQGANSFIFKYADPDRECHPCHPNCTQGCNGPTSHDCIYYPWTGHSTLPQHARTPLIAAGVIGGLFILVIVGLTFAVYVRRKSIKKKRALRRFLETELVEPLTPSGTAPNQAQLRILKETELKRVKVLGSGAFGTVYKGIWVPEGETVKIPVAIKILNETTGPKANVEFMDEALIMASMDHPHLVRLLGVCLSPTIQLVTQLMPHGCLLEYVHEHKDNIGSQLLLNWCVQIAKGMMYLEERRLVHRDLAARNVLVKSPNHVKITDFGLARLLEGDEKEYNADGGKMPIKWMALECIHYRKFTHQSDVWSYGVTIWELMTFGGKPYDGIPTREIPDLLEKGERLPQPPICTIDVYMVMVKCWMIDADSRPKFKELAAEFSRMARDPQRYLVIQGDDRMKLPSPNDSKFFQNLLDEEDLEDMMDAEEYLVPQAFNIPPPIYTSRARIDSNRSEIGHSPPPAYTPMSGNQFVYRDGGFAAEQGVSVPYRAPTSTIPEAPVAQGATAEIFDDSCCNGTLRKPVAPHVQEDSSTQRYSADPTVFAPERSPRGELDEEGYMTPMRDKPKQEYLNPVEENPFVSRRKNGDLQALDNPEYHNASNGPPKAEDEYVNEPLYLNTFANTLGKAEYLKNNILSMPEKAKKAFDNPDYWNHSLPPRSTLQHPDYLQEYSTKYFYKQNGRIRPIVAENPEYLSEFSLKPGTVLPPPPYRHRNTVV
Chain of Tyrosine-protein kinase Fer (Homo sapiens) (P16591 whole entry, looked up): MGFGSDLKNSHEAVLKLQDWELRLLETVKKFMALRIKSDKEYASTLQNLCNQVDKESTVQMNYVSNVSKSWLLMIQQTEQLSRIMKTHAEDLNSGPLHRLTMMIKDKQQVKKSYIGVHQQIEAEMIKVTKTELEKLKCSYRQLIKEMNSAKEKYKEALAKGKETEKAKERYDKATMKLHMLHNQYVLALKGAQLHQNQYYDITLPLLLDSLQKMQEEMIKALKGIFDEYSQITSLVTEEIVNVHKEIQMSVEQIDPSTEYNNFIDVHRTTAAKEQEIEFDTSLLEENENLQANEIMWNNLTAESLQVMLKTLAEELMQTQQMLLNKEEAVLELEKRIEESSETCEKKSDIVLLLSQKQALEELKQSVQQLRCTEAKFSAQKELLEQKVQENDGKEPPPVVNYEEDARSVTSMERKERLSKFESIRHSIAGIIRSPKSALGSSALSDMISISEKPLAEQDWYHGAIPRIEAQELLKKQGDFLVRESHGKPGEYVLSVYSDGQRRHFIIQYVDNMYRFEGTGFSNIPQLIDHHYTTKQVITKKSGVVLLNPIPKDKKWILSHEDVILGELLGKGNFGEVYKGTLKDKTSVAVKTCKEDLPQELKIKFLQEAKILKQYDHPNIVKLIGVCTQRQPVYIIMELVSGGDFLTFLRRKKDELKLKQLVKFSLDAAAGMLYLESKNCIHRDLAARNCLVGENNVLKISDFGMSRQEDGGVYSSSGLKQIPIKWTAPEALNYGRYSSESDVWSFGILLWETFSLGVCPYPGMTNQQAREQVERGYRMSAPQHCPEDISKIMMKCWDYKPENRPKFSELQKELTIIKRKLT

As for `CCn1c(-c2nonc2N)nc2c(C#CC(C)(C)O)ncc(OCC3CCNCC3)c21`, the inhibition – broadly, the relative decrease from the control value, in per cent – in test [1] is 3.59%; in test [2], 2.99%; in test [3] it was 3.17%; in test [4] it was -2.64%; in [5] it was -3.81%; in [6], -0.49%. Further, the inhibition in [7] was -1.92%; in test [8] it was 7.43%; in test [9], 7.66%; in test [10], 1.63%; in test [11], 7.37%; in test [12] it was -0.37%. In addition, the inhibition in test [13] is -1.35%; in test [14], -3.5%; in test [15], -2.94%; in test [16], 1.27%; in test [17], 5.1%; in [18] it was 2.93%. Moreover, the inhibition in [19] stood at 3.14%; in [20] it was 2.18%.
For `NS(=O)(=O)c1ccc(N/C=C2\C(=O)Nc3ccc4ncsc4c32)cc1`, the inhibition in [1] turned out to be 0.85%; in [2], 4.07%; in test [3], 3.15%; in test [4], 1.01%; in [5] it was 1.66%; in test [6], 3.37%. The inhibition in test [7] was 6.86%; in test [8] it was 8.05%; in test [9], 22.4%; in test [10] it was 9.09%; in test [11], 18.1%; in test [12], 2.97%. Further, the inhibition in test [13] came out at 4.36%; in test [14] it was 0.08%; in test [15], 8.11%; in test [16] it was 2.78%; in [17] it was 5.6%; in test [18], 8.52%. The values for the inhibition in [19] and in [20] were 10.8% and 0.16%, respectively.
For the compound `NC(=O)c1sc(-n2cnc3cc(C(F)(F)F)ccc32)cc1OCc1ccccc1Br`, the inhibition in [1] was 0.23%; in test [2], -0.11%; in test [3], -0.24%; in [4], 2.18%; in [5], 0.32%; in test [6] it was 3.31%. Also, the inhibition in test [7] is 1.36%; in test [8], 4.57%; in test [9], 8.16%; in test [10], -4.03%; in [11], 4.29%; in test [12], 1.68%. For the same compound, the inhibition was 3.79% in [13]; 0.19% in [14]; 1.65% in test [15]; 3.19% in [16]; 4.72% in test [17]; 5.4% in [18]. In addition, the inhibition in test [19] turned out to be 14.4%; in test [20], 2.82%.
